Measured values published in the supplement of paper PMC10849652.
About 8,800 targets were measured; listed, in parts, are those with a hit and a random draw of the rest. About 0.5% of all pairs of compound and target were hits.

compound: CCCS(=O)(=O)Nc1ccc(F)c(C(=O)c2c[nH]c3ncc(-c4ccc(Cl)cc4)cc23)c1F [vemurafenib]; assay: log2 fold change, soluble protein after heating vs DMSO (PISA); higher = thermal stabilisation; K562 lysate, 10 uM; active = over 0.2 and 3.5 SD of the protein, either way, in both replicates (recomputed)
Procedure, shortened: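 Dounce homogenisation of K562 pellets in PBS pH 7.4 with 1 mM MgCl2 produced a crude extract, used at 1 mg/mL protein. Exposure to 10 μM compound lasted 30 min, and aliquots were then heated for 3 min across 48°C-58°C, pooled and brought to 0.5% NP-40 at 4°C. The supernatant after 21,000xg for 90 min was quantified by TMTpro 16plex LC-MS/MS with channel sums equalised. Duplicate values are given as log-two fold change in thermal stability relative to solvent controls.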

UniProt Q8TAP6, sequence (Q8TAP6 whole entry, looked up): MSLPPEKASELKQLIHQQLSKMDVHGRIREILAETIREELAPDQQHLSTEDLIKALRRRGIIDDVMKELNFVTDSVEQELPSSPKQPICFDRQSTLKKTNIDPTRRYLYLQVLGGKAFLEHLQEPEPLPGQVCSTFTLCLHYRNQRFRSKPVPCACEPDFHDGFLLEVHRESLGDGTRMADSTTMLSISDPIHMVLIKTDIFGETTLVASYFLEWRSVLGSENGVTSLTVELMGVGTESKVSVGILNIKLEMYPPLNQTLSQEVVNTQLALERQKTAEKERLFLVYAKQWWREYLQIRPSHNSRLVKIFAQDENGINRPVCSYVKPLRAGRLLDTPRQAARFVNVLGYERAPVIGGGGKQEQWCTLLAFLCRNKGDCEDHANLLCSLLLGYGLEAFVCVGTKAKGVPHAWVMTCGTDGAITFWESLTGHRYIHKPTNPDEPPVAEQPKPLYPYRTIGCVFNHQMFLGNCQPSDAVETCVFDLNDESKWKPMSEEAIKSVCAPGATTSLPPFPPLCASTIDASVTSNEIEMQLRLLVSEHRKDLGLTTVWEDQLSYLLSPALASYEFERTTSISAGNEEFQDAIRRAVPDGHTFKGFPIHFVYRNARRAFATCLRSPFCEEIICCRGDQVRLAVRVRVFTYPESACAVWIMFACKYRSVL
UniProt Q6P4E1, sequence (Q6P4E1 whole entry, looked up): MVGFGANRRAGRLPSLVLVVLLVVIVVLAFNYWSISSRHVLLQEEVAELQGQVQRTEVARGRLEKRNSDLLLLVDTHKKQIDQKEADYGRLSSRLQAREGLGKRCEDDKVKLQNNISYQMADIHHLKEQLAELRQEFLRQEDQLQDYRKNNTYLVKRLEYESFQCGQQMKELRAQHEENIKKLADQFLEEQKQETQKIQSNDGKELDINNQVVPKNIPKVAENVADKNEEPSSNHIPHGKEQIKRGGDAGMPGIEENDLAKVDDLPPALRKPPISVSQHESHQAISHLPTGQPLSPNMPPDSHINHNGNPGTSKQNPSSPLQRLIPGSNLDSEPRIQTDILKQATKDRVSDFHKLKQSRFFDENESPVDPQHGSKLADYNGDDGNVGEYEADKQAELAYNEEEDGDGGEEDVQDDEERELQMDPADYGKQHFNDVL
UniProt Q9UL45, sequence (Q9UL45 whole entry, looked up): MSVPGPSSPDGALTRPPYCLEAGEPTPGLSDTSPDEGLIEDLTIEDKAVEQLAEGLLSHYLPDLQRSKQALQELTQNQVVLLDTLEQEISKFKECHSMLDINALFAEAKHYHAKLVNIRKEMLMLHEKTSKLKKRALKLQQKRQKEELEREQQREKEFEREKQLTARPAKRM
UniProt Q9UEE9, sequence (Q9UEE9 whole entry, looked up): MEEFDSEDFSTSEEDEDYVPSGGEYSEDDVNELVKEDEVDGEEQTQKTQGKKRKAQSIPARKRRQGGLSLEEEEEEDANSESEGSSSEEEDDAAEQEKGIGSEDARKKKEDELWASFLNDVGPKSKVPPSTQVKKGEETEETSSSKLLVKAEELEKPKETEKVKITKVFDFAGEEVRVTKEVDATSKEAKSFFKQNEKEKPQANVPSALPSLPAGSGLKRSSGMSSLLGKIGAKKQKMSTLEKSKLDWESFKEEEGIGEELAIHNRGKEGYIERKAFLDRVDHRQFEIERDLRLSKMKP
UniProt Q96NL8, sequence (Q96NL8 whole entry, looked up): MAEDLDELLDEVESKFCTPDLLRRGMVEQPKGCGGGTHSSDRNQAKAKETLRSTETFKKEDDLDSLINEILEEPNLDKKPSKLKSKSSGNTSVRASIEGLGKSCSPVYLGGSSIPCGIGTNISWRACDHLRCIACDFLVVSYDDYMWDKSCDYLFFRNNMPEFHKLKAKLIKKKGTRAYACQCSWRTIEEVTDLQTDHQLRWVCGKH
UniProt P56945, sequence (P56945 whole entry, looked up): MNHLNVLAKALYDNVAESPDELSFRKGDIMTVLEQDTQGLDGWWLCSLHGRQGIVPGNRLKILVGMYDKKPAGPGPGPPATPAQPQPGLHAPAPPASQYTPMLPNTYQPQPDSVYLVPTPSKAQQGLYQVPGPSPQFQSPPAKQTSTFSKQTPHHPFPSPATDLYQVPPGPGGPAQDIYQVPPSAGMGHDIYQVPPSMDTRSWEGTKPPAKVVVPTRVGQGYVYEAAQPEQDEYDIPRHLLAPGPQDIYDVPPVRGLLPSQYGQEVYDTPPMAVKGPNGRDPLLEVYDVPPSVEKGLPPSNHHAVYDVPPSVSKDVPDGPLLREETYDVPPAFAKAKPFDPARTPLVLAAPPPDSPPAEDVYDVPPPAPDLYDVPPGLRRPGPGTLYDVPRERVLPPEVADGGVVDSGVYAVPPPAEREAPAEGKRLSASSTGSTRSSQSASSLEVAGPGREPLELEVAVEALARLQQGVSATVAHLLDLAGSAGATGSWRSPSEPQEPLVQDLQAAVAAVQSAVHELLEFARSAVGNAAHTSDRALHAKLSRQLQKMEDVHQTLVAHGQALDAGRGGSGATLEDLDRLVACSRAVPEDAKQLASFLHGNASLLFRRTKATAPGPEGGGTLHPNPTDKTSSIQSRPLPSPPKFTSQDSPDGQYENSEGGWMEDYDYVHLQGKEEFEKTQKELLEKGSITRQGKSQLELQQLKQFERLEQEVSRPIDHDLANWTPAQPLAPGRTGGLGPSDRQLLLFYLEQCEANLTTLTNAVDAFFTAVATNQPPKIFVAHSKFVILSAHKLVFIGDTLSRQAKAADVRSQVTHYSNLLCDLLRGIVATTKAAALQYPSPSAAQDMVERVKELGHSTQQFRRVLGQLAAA
UniProt Q15834, sequence (Q15834 whole entry, looked up): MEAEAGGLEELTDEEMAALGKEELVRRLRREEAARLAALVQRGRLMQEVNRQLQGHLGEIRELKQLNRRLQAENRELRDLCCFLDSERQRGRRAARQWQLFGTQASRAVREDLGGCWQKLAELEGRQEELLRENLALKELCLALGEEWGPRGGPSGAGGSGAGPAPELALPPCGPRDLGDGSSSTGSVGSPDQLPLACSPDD
UniProt O00748, sequence (O00748 whole entry, looked up): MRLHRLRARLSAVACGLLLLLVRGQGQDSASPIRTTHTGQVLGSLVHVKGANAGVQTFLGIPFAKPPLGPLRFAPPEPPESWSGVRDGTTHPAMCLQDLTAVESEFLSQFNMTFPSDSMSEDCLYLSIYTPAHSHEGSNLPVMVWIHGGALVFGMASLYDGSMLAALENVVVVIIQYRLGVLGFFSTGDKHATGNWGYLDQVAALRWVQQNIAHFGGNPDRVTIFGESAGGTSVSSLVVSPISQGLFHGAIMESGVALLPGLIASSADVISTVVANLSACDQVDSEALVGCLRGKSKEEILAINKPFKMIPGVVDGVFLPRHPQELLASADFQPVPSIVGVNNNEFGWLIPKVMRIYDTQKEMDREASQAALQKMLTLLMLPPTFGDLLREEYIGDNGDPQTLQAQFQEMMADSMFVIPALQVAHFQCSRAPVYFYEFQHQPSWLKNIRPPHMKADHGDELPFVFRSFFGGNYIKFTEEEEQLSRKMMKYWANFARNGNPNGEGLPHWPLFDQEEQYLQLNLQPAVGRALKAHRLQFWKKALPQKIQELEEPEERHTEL
UniProt Q9HD20, sequence (Q9HD20 whole entry, looked up): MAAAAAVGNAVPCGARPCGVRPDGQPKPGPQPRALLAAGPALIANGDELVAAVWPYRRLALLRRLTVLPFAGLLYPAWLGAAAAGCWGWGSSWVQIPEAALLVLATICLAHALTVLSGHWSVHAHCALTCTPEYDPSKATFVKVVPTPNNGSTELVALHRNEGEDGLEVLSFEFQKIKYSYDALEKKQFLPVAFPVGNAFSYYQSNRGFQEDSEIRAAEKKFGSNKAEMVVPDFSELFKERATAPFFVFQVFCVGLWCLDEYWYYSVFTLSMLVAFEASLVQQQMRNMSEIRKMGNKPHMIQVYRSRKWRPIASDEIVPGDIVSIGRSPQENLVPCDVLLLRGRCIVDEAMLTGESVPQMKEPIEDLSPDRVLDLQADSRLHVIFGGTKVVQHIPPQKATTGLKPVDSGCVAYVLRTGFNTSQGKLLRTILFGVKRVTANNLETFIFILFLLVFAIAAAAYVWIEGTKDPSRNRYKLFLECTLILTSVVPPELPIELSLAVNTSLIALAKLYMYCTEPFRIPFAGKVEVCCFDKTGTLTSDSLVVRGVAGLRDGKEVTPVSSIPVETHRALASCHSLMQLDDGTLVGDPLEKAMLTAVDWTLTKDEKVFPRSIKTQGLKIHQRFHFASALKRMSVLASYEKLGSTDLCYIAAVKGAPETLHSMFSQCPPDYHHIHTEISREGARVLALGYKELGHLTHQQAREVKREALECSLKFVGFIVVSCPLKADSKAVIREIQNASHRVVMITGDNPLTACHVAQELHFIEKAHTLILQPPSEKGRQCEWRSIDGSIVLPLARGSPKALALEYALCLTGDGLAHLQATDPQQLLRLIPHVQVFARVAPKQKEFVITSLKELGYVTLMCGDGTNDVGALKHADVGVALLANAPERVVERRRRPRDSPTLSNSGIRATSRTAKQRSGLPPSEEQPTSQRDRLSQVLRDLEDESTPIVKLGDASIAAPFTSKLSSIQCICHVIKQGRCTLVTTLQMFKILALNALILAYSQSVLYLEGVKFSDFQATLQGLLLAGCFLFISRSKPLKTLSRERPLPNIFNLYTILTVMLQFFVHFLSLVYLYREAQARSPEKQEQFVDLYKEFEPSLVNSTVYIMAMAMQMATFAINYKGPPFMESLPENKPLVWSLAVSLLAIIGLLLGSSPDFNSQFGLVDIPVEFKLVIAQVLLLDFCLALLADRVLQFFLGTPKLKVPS
UniProt P83916, sequence (P83916 whole entry, looked up): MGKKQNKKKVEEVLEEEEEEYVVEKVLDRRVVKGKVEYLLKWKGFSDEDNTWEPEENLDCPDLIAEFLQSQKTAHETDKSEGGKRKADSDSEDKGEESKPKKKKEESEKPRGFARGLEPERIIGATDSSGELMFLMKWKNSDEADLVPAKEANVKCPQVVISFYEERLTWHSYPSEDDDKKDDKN
UniProt Q9Y2V2, sequence (Q9Y2V2 whole entry, looked up): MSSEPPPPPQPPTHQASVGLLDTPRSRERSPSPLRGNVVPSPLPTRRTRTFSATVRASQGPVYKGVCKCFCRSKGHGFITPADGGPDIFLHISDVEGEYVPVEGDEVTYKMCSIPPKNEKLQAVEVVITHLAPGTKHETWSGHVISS

log2 fold change, inactive:
CENPQ (UniProt Q7L2Z9) 0.069
CD63 (UniProt P08962) -0.079
CARS isoform 3 (UniProt P49589) 0.011
CCNC (UniProt P24863) 0.22
CBFA2T3 (UniProt O75081) -0.043
BUB1B isoform 3 (UniProt O60566) 0.024
CES2 isoform 4 (UniProt O00748) 0.03
CDC123 (UniProt O75794) -0.052
CCDC85B (UniProt Q15834) -0.317
CARD9 (UniProt Q9H257) 0.03
CANX isoform 2 (UniProt P27824) 0.015
CDKN2AIP (UniProt Q9NXV6) 0.017
AURKA (UniProt O14965) 0.088
CDC42BPA isoform 6 (UniProt Q5VT25) 0.01
ATG13 isoform 2 (UniProt O75143) -0.05
CARHSP1 (UniProt Q9Y2V2) 0.032
CCAR2 (UniProt Q8N163) -0.007
ATP6V0A2 (UniProt Q9Y487) -0.035
CCPG1 isoform 5 (UniProt Q9ULG6) 0.082
CCNB1 (UniProt P14635) 0.032
CCNH (UniProt P51946) -0.025
BCAR1 isoform 6 (UniProt P56945) 0.038
CDAN1 (UniProt Q8IWY9) -0.047
CDK13 (UniProt Q14004) -0.124
CFDP1 (UniProt Q9UEE9) -0.02
ATP11A (UniProt P98196) -0.035
BCKDK (UniProt O14874) -0.036
BLOC1S6 (UniProt Q9UL45) 0.005
CBX1 (UniProt P83916) 0.001
CDC7 (UniProt O00311) 0.065
C19orf54 (UniProt Q5BKX5) 0.08
C8orf37 (UniProt Q96NL8) 0.081
CDK2 (UniProt P24941) -0.012
CEP76 (UniProt Q8TAP6) -0.099
CDK11B (UniProt P21127) 0.025
CASC4 (UniProt Q6P4E1) 0
CCDC32 isoform 2 (UniProt Q9BV29) 0.007
BCR (UniProt P11274) 0.012
ATP13A1 (UniProt Q9HD20) -0.006
CDKN1C (UniProt P49918) -0.275
